# Experiments:
# Assay in all cases: PBM binding z-score (relative to random genomic background probes); higher = stronger binding; sequences stand for … in GC…GCGATTGACAGCGTAGAATGAAGG
# [1] = tested on: RARb homodimer (NR concentration 270 nM)
# How it was run: (§1)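 Regression normalization was applied to scanned fluorescence from custom Agilent 4×180K protein-binding microarrays. Before scanning, arrays were incubated 1 h with ligand-free nuclear receptor dimers, and binding was detected with antibodies against each partner (one per run). Binding z-scores use the random background probes as reference.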
# [2] = tested on: RARg:RXRa (NR concentration 270 nM, RXRa partner concentration 90 nM)
# How it was run: as §1
# [3] = tested on: RARg homodimer (NR concentration 270 nM)
# How it was run: as §1
# [4] = tested on: RXRa DBDmut IVT, anti-RXR (DBD mutation: RXRa K156A/R161A, NR concentration 90 nM)
# How it was run: as §1
# [5] = tested on: RXRa homodimer (NR concentration 180 nM)
# How it was run: as §1
# [6] = tested on: THRa:RXRa (NR concentration 90 nM, RXRa partner concentration 90 nM)
# How it was run: as §1
# [7] = tested on: THRa homodimer (NR concentration 90 nM)
# How it was run: as §1
# [8] = tested on: VDR homodimer (NR concentration 270 nM)
# How it was run: as §1
Sequence,PBM binding z-score [1],PBM binding z-score [2],PBM binding z-score [3],PBM binding z-score [4],PBM binding z-score [5],PBM binding z-score [6],PBM binding z-score [7],PBM binding z-score [8]
TTACCAAGGTGAGCTGACGTCGTTGATCCAACTC,-0.0202,0.00493,0.0726,-0.698,0.32,0.839,-0.28,-1.04
TCGAGTAGGTTAGCCGGGGCATTCAGCCAACATA,0.49,0.0604,-0.231,0.227,0.332,1.17,-0.114,-0.000725
CCTAGCAAGCCAATCTGGGTCACTCAAGGCTTGA,1.9,0.58,0.537,-0.0119,0.781,2.99,0.441,0.0159
TCTTGTAGATCAATAGAGATTAAGAAAGTGCGCT,-0.717,0.0195,0.0177,0.545,0.326,-0.317,-1.06,-0.336
TCTGTTAGGTCAACGATGGTCAGCTAATCTGCTA,3.65,4.38,4.93,1.61,3.2,3.73,2.76,0.727
GCTAGTTGGTCAGTAAAAGGTCACACATCGGTCG,5.17,5.41,4.73,0.844,5.27,3.54,1.84,1.47
ACTCGGAGAACAAAGGTCAGAGCTACGCCAGTGA,4.39,4.46,3.88,0.505,4.55,2.76,0.0239,0.553
CGAACTAGGTCAGCCAGGACAGTGAATACATTGA,2.65,3.04,4.54,1.2,1.54,3.12,1.45,0.353
CCTGGTAGGTCAATGGTCAGCTAAAGCAGCTCGC,2.92,3.75,4.04,0.676,2.66,1.56,0.243,0.307
CCTACTGGGCCAAAGGTCACTGATTCCAATGCTC,4.91,6.24,5.46,0.634,7.03,3.42,1.29,1.88
CCTAGCAGGCCAATCTGGGTGACTCAAGGCTTGA,-0.195,-0.294,-0.326,-0.391,-0.592,2.16,-0.548,-0.648
TCGAGTAGGTTACCATTGGGGCATTCAGCTTTCT,0.675,0.565,0.217,0.45,0.293,0.633,-0.238,-0.46
GGCACGAGGGCATTCGAGTTGATAGCATGGCGAT,0.614,1.04,1.53,3.11,0.455,3.42,-0.251,3.45
ATCGAAAGGTCGTGGGGTGAGTATACAGAAAGGC,3.6,5.2,4.44,2.07,6.17,3.62,2.02,2.16
TCTATTAGTTGATTAGCGCAACCGAAACAGCGGA,-0.343,0.177,-0.0626,1.29,0.499,0.0464,0.16,0.523
TCATATAGGTAAACAGGTGAAGGTCCGTAAGTTA,0.91,0.737,0.389,1.36,0.85,0.707,0.377,0.32
CAAACTAGCTCACGAAAGGTCAAAGTCGAATGAC,4.81,5.46,5.04,1.31,6.26,3.62,0.952,2.53
CCAGACAGGTGAGAAGGTAACCCAGCCTCGATTA,0.888,0.695,0.557,-0.131,0.558,0.444,0.455,-0.253
AGAATGAGGTTATACGTTGATCAGGGAAGAAAGT,0.786,1.49,0.994,1.71,2.12,2.2,0.901,1.5
TAGCCTAGGTCATTGGGCCAATATAGTACGCATC,2.88,4.02,3.84,1.41,2.93,2.91,1.2,1.1
TCTTATAGATCAACAGGAGGTTAAGAAAGATCGA,0.606,1.45,0.65,1.06,1.47,1.05,-0.19,-0.0267
GCAGACAGGTGAAACGCAGGTAACGCAGGGTGGC,0.284,1.13,0.47,-0.945,0.641,1.51,-0.416,-0.757
TAGCCTAGGTCATGGGCCAGTATGCCACGCGAAC,3.09,4.15,4.47,0.363,3.54,3.07,1.16,0.214
GCTGCTAGGTCAGGGTGGTCAGCTAACGGGTACG,3.07,2.91,3.73,0.223,1.41,2.12,0.797,0.245
CGAACTAGGTCATTGACACGACAGTGAATAGTAA,2.5,3.57,4.22,2.37,2.52,2.53,0.751,1.15
CTTACTGGGCCATTCAGAGGTCATTGATCATATG,4.12,4.5,3.62,1.88,4.04,3.24,1.61,3.73
CCTGCTAGGTCAATGGTGAGCTAAAGCAGCTCGC,1.97,3.3,4.12,1.62,1.56,1.77,0.113,-0.465
CCTACTGGGCCACGAAACGTCATTGATTCAGTGA,-0.373,-0.321,0.105,-0.404,-0.385,-0.288,-0.682,-1.01
